# Bioassay records (PubChem)
# Compounds with a hit are over-represented: about 1.1% of the library has one in this group of screens.
# VACV mCherry inh: qHTS for Stage-Specific Inhibitors of Vaccinia Orthopoxvirus: mCherry Reporter Primary qHTS | AID 720579, 2013 | Potency, µM (titrated, usually from 36.5 µM), for inactives: at the highest dose activity change, negative = inhibition, hits mostly inhibitors | hit rate 0.63% among 310,000 | Vaccinia virus mCherry reporter infection, fluorescence; calls by dose curve; tested in A549 cells; further: nearly all actives have a fitted effect of over 35% in size
# AmpC no deterg: qHTS Inhibitors of AmpC Beta-Lactamase (assay without detergent) | hit rate 0.52% among 330,000 | AmpC nitrocefin hydrolysis, absorbance 480 nm, 0.0001% Triton | AID 485341, 2010 | Potency, µM (series often up to 57.1 µM), for inactives: at the top dose activity change, negative = inhibition, actives largely listed as inhibitors | P00811;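 further: plate controls were no compound for no effect and no enzyme for full effect; nearly all actives have a fitted effect of over 20% in size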
# Target sequence (P00811 whole entry, looked up): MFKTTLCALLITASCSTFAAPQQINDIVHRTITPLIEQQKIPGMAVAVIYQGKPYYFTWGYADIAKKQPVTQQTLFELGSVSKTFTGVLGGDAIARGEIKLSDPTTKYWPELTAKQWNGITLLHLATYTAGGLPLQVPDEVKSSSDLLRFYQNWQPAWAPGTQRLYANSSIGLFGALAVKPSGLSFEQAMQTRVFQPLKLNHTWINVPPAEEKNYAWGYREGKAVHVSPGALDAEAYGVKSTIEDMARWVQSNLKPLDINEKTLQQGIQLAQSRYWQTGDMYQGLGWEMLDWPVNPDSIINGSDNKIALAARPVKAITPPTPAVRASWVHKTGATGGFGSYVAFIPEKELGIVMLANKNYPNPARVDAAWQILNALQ
#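 AmpC (5.3 nM in the dispensed reagent) in 20 mM phosphate pH 7.0 with 0.01% (detergent screen) or 0.0001% Triton X-100 was preincubated with compounds for 15 min at room temperature. Nitrocefin was then added from an 800 uM solution, and hydrolysis was followed at 480 nm.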
# AmpC inh detg: qHTS Inhibitors of AmpC Beta-Lactamase (assay with detergent); Potency, µM (series often up to 114 µM), for the others: at the top dose activity change, negative = inhibition, usual class: inhibitors; hit rate 0.041% among 370,000; P00811; AmpC hydrolysis of nitrocefin, absorbance 480 nm, 0.01% Triton;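 further: 0% = no-compound wells and -100% = no-enzyme wells; nearly all actives have a fitted effect of over 25% in size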
#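 20 mM phosphate pH 7.0 + 0.01% (detergent screen) or 0.0001% Triton X-100; 5.3 nM AmpC reagent; cpd preinc 15 min RT; nitrocefin (800 uM stock) to start; A480 q20 s × 4 min; Activity was normalised to no-enzyme and no-compound control wells.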
# VACV Venus inh: qHTS for Stage-Specific Inhibitors of Vaccinia Orthopoxvirus: Venus Reporter Primary qHTS | Potency, µM (top dose mostly 36.5 µM), for inactives: at the highest dose activity change, negative = inhibition, most hits filed as inhibitors | Vaccinia virus Venus reporter expression, fluorescence | hit rate 0.46% among 330,000 | AID 720580, 2013; calls by dose curve; tested in A549 cells; further: nearly all actives have a fitted effect of over 30% in size
# Active calls of the source: *; i = inactive; ? = inconclusive; . = no result shown. Unless noted, the call rests on the fitted dose curve; in most records, active means well fitted curve in the direction sought with a large enough effect; inconclusive means small, poorly fitted or top-dose-only effect, or another doubt; inactive means no such curve, though single readings can be large; an effect the other way counts as inactive or inconclusive. Unless noted, on the % scale 0 is the no-effect control and ±100 the full control effect; potency means the concentration at half of the fitted maximal effect.
SMILES,VACV mCherry inh,AmpC no deterg,AmpC inh detg,VACV Venus inh
OC1(c2cccnc2)CCN(Cc2ccc3c(c2)CN(Cc2ccsc2)CCO3)CC1,-13.3%,.,.,-15.6%
CCCN(CCC)Cc1c(C(=O)N/N=C/C(C)=C\c2ccco2)nnn1-c1nonc1N,10µM*,-45.5%,-0.5%,?
COc1cc(=O)n2c(c1C(=O)N(C)Cc1nonc1C)CCN(C(=O)c1cccc(C)c1C)CC2,i,.,.,0.0%
CN(C)CCCn1c(SCC(=O)N2c3ccccc3Sc3ccccc32)nc2ccccc2c1=O,?,283.9%,-7.2%,14.1µM*
CC1=C(CO)C(=O)OC([C@@H](C)C2CC[C@H]3C4C[C@H]5O[C@]56[C@@H](O)C=CC(=O)[C@]6(C)C4CC[C@]23C)C1 (stereo partly specified),10µM*,95.8%,2.2%,?
O=C1CCC/C(=N\NC(=O)c2ccc(NS(=O)(=O)c3ccc(Br)cc3)cc2)C1,i,28.2µM*,-7.1%,-5.7%
C#CCN(C[C@@H]1[C@@H](OC(=O)NC2CCCC2)[C@@H](OC(=O)NC2CCCC2)Cn2c(=O)ccc(=O)n21)S(=O)(=O)c1ccc(C)cc1,?,.,.,7.94µM*
O=C(Nc1ccccn1)c1nc(-c2ccccc2)n(-c2ccccc2)n1,.,0.4%,4.4%,.
NNc1ccc2c(C(F)(F)F)cc(C(F)(F)F)nc2n1,-6.2%,-1.8%,3.7%,-5.0%
CCCCCCCCC[n+]1cccc2c3ccccc3ccc21,.,68.9%,-0.3%,11.2µM*
CC[C@@]1([C@@H]2O[C@@H]([C@H]3O[C@@](O)(CO)[C@H](C)C[C@@H]3C)C[C@@H]2C)CC[C@H]([C@]2(C)CC[C@]3(C[C@H](O)[C@@H](C)[C@@H]([C@@H](C)[C@@H](OC)[C@H](C)C(=O)O)O3)O2)O1 (stereo in doubt),i,.,.,?
CCN1CCCC1CNC(=O)CN1C(=O)COc2ccc(C)cc21 (stereo unspecified),-21.3%,25.1µM*,7.0%,-13.6%
O=C(NCc1cccnc1)c1cnn(-c2ncc3c(n2)-c2ccccc2CCC3)c1C1CC1,-15.7%,.,.,-8.9%
CC(C)NC(=O)CN1CCN(C(=O)CCl)CC1,12.6µM*,-24.6%,-6.7%,10µM*
Cc1ccc(C)c(S(=O)(=O)Nc2ccc(S(=O)(=O)Nc3ncccn3)cc2)c1,.,-13.8%,1.1%,.
C=C[C@H]1CN2CC[C@H]1C[C@H]2[C@H](OC(=O)OCC)c1ccnc2ccc(OC)cc12,-17.3%,.,.,-13.5%
Cc1ccc(Cl)cc1-n1ncc2c(N3CCCCCC3)ncnc21,?,.,-0.7%,-19.7%
O=C(N=Nc1c(O)[nH]c2ccccc12)c1cccc(S(=O)(=O)N2CCCCC2)c1,i,-1.6%,0.2%,-5.5%
CCCCn1nc2cc(C(=O)NCC34CC5CC(CC(C5)C3)C4)ccc2c1OC,6.31µM*,0.8%,1.3%,?
O=C1CC(c2ccc(Cl)c([N+](=O)[O-])c2)c2ccc3ccccc3c2N1 (stereo unspecified),11.2µM*,-24.4%,-4.3%,?
Cc1cnc(C=NNC(N)=S)c2cccc(N)c12,?,.,.,-28.6%
NC(=S)NN=Cc1nccc2c(C(F)(F)C(F)(F)C(F)(F)F)cccc12,0.316µM*,.,.,1µM*
CCCCCc1ccc(OCCOCCn2c[n+](C)c3ccccc32)c(CCCCC)c1,15.8µM*,243.2%,-5.3%,11.2µM*
COc1ccc(-c2sc3ccccc3c2-c2ccc(OCCN3CCCCC3)cc2)cc1,-13.9%,-17.3%,.,-17.3%
O=C(N/N=C\c1c(O)ccc2ccccc12)c1cncc(Br)c1,?,-55.4%,3.3%,-21.0%
SMILES,VACV mCherry inh,AmpC no deterg,AmpC inh detg,VACV Venus inh
Cc1cccc(Oc2ncnc3onc(C)c23)c1,.,0.794µM*,-0.5%,-8.0%
Cc1cc(C(=O)N/N=C/c2cc(Br)ccc2OC(=O)c2ccccc2Cl)n[nH]1,6.31µM*,-47.7%,-1.7%,?
Cc1nc(NC(=O)c2ccco2)sc1-c1csc(Nc2ccc(Cl)cc2)n1,7.94µM*,-33.0%,-7.4%,?
O=C(Nc1ccc(S(=O)(=O)NC2=NCCCCC2)cc1)c1ccc([N+](=O)[O-])s1,12.6µM*,-40.9%,-5.2%,11.2µM*
O=CNc1cc(-c2cccc(F)c2)cn2c(-c3ccc(F)cc3)cnc12,?,.,.,-13.8%
CC(=NNc1nc2ccccc2o1)c1cc2ccccc2cn1,?,.,.,0.708µM*
O=C(CNC(=O)/C(=C/c1ccccc1)NC(=O)c1ccc(Br)cc1)OCc1ccccc1,?,3.55µM*,-1.8%,-8.3%
COc1ccc(C(=O)N2CCCC(c3nc(SCc4ccccn4)ncc3C)C2)cc1F (stereo unspecified),-23.9%,.,.,?
Cc1ccc(-c2cc(C(F)F)n3ncc(C(=O)N4CCN(c5ccccn5)CC4)c3n2)cc1,-10.2%,11.2µM*,-5.6%,-27.9%
CCc1nc2cc(C(=O)N3CCC[C@H]3CO)cc(NC(=O)c3ccccc3OC)c2n1C,-10.5%,.,.,-8.7%
CN(C)c1cc(N2CCOCC2)nc(C#N)n1,-22.0%,.,.,-14.3%
Cc1ccnc(NC(c2ccccc2F)c2ccc3cccnc3c2O)c1 (stereo unspecified),15.8µM*,.,21.4%,?
CCOc1ccc(-c2cccc(NS(=O)(=O)c3cc([N+](=O)[O-])ccc3Cl)c2)nn1,10µM*,-35.9%,-16.3%,?
Cc1nnc(NC(=O)CSc2nnc(Cc3cccn3C)n2C)s1,-11.1%,31.6µM*,5.4%,-5.1%
CCN(CC)c1ccc(C(=C2C=CC(=[N+](CC)CC)C=C2)c2ccccc2)cc1,?,.,.,2µM*
CC(C)c1ccccc1NC(=O)COC(=O)c1c2c(nc3ccccc13)CCN(Cc1ccccc1)C2,.,3.55µM*,-4.1%,.
CC[C@]12c3[nH]c4ccc(OC)cc4c3CCN1C(=O)C(CC(=O)NCC13CC4CC(CC(C4)C1)C3)C[C@@H]2C(=O)N1CCN(C(=O)C2CC2)CC1 (stereo partly specified),i,209.7%,.,-21.3%
COC(=O)c1ccc(NC(=S)Nc2ccccc2)cc1,-1.4%,-12.7%,5.4%,-10.7%
OC(c1cccnc1)c1ccc2c(c1)CN(Cc1ccc(-c3ccccc3Cl)o1)CCO2 (stereo unspecified),-0.5%,.,.,-7.0%
Cc1ccsc1C1Cc2c(C(=O)NCc3cccnc3)c(=O)cc(C)n2-c2ccccc2S1 (stereo unspecified),-1.9%,.,.,11.6%
Cc1ccccc1Cc1nc2cccnc2n1C1CCN(C(=O)CC2NC(=O)c3ccccc32)CC1 (stereo unspecified),-5.6%,.,.,6.4%
Nc1cccc(-c2c[nH]c3ncc(-c4cccnc4)cc23)c1,?,.,.,10µM*
NS(=O)(=O)c1ccc(Oc2ccc(S(N)(=O)=O)cc2)cc1,-5.3%,-7.2%,-4.6%,-12.1%
O=C(N/N=C/c1cc([N+](=O)[O-])ccc1O)c1cccc(N2CCCC2=O)c1,6.31µM*,-40.3%,-4.4%,-1.8%
COc1ccc(CN2CCCC(n3cc(C(=O)N4CCCCC4)nn3)C2)c(OC)c1C (stereo unspecified),-7.4%,.,.,7.1%
